Compound activity (PubChem)
An excerpt weighted towards active compounds, which were near 6.5% of everything screened.
Vaccinia mCherry = inhibitors of vaccinia virus infection (mCherry reporter signal); Vaccinia virus mCherry reporter infection, fluorescence; Potency, µM (titrated, usually from 36.5 µM), inactives show at the top dose activity change, negative = inhibition, most hits filed as inhibitors; 310,000 tested, 0.63% active; AID 720579; calls by dose curve; tested in A549 cells; further: potency means the concentration at half of the fitted maximal effect; nearly all actives have a fitted effect of over 35% in size
FMDV inh = antivirals against foot and mouth disease virus; FMDV antiviral cell-based qHTS; Potency, µM (doses to about 57.9 µM), for inactives: at the top dose activity change, negative = inhibition, most hits filed as inhibitors; 410,000 tested, 1.2% active; calls by dose curve; tested in HEK293T cells; further: read-out not given here; potency means the concentration at half of the fitted maximal effect; nearly all actives have a fitted effect of over 45% in size
Marburg entry inh = blocks Marburg virus binding to or entry into cells; Marburg virus pseudotyped entry inhibition, cell reporter; Potency, µM (top dose mostly 37.8 µM), for the others: at the top dose activity change, negative = inhibition, usual class: inhibitors; 300,000 tested, 1.8% active; AID 540276; calls by dose curve; tested in HEK293 cells; further: potency means the concentration at half of the fitted maximal effect
HCMV inh = human cytomegalovirus inhibition | HFF cells, HCMV-luciferase reporter, 72 h; hits give low values | 410,000 tested, 4.5% active | AID 1259415 | activity change, negative = inhibition, % at 57.5 µM; in the data active means activity change below about -60%; inconclusive means no clear call, values can overlap the other calls; inactive means above about -39%
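Cell-based, HFFs, 1000 cells/well, 16 h 37C; cpds in DMSO + HCMV-luc, MOI 1 PFU/cell; 72 h 37C; OneGlo luminescence after 5 min RT; norm. to buffer vs Salinomycin 10uM.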
Lassa entry inh = Lassa virus entry inhibition; Lassa virus pseudotype entry inhibition, cell reporter; 300,000 tested, 1.2% active; AID 540256; Potency, µM (series often up to 37.9 µM), without a hit: at the highest dose activity change, negative = inhibition, actives largely listed as inhibitors; calls by dose curve; tested in HEK293 cells; further: potency means the concentration at half of the fitted maximal effect; nearly all actives have a fitted effect of over 50% in size
Vaccinia Venus = vaccinia inhibition (Venus reporter); Potency, µM (highest dose often 36.5 µM), for inactives: at the top dose activity change, negative = inhibition, actives largely listed as inhibitors; 330,000 tested, 0.46% active; Vaccinia virus Venus reporter expression, fluorescence; calls by dose curve; tested in A549 cells; further: potency means the concentration at half of the fitted maximal effect; nearly all actives have a fitted effect of over 30% in size
Active calls of the source: *; i = inactive; ? = inconclusive; . = not tested or not shown; + = active, no number; ! = not confirmed by another sample; [ ] = remark or other dose. On the % scale 0 is the no-effect control and ±100 the full control effect.

SMILES	Vaccinia mCherry	FMDV inh	Marburg entry inh	HCMV inh	Lassa entry inh	Vaccinia Venus
OCCN1C2=NCCCN2c2ccccc21	i	-10%	?	25	5%[46.1 µM]	-4%
O=C(C(c1ccccc1)c1ccccc1)N1CC[C@@]2(O)CCCC[C@H]2C1	i	-12%	5.6µM*	-7	-16%	-17%
CC(C)N(C(=O)[C@H]1C[C@H](CC(=O)NCCC2=CCCCC2)C(=O)N2CCc3c([nH]c4ccc(Cl)cc34)[C@]12C)C(C)C	?	?	.	-91*	.	16µM*
Cc1ccc(S(=O)(=O)CC(=O)Nc2nc(C(C)(C)C)cs2)cc1	-13%	-23%	2%	14	3.7µM*	-7%
CCCn1c(N)c(N(CCOC)C(=O)COC(=O)COc2c(C)cc(C)cc2C)c(=O)[nH]c1=O	i	-10%	.	-22	.	-5%
N#Cc1ccc(OCC(=O)NNC(=S)NC(=O)C2CC2)cc1	i	2%	25%	4	-7%	-10%
COc1ccc(Nc2nccc3c2cc(-c2ccc(C(=O)N(C)C)cc2)n3C)c(OC)c1	.	.	.	-15	.	.
COc1ccccc1CNC(=O)CC(c1ccc(F)cc1)N1Cc2ccccc2C1=O (centres undefined)	-5%	20%	.	-73*	-27%[46.1 µM]	-6%
Cc1cc(C(=O)NCc2nc(-c3cccc(NC(=O)c4ccccc4)c3)oc2C)nc(C)n1	-12%	?	.	.	.	-5%
CCOc1ccc(NC(=S)N(CCOC)C2CCN(C(C)C)CC2)cc1	.	-17%	.	-15	.	.
Cc1cc(=O)c(C(=O)O)c(C)n1-c1ccccc1	-7%	0%	6%	-62*	25%	-10%
CON(C)C(=O)/C=C/[C@H](CC1CCCC1)NC(=O)C(F)(F)F	.	.	.	-10	.	.
Cc1cncn1CCc1nc2c3ccccc3nc(SCC(=O)Nc3cccc(Cl)c3)n2n1	-13%	-17%	6.5µM*	-105*!	?	?
Cc1ccc2oc3c(c(=O)c2c1)C(c1cccc(O)c1)N(Cc1ccccc1Cl)C3=O (centres undefined)	-8%	21%	4%[46.1 µM]	-74*	26%[46.1 µM]	-4%
COC(=O)c1ccccc1NC(=O)c1nc(S(=O)(=O)Cc2ccccc2F)ncc1Cl	-6%	-17%	17%[46.1 µM]	24	12%[46.1 µM]	-9%
Oc1ccc(Cl)cc1	-16%	-2%	.	-14	.	-11%
COc1ccccc1NC(=O)CS(=O)(=O)c1cn(CC(=O)N2CCCC2)c2ccccc12	-14%	-11%	3%	-15	2%	-17%
CCOc1ccc(C(=O)Nc2cccc(C(=O)OCc3cc(=O)n4cc(C)sc4n3)c2)cc1	-14%	9%	.	9	10%[46.1 µM]	-13%
CCC(C)n1c(=S)[nH]c2c(sc3ccc([N+](=O)[O-])cc32)c1=O (centres undefined)	-11%	35µM*	-7%	?	0%	-6%
CC1CCCCc2cc(O)ccc2OC(=O)CC1 (centres undefined)	.	.	.	-11	.	.
Cc1ccc(C)n1C1C(=O)N(Cc2ccc(C(F)(F)F)cc2)c2c(F)cccc21 (centres undefined)	.	.	.	-35	.	.
C=CCn1cc(C(=O)NCc2ccc3c(c2)OCO3)c(=O)c2cc(S(=O)(=O)N(CC)CC)ccc21	-24%	-15%	?	-5	0.71µM*	-22%
CC(C)C[C@@H]1NC(=O)[C@H](C(C)C)NC(=O)c2cc([N+](=O)[O-])cc(I)c2NCC[C@@H](C(N)=O)NC1=O	0%	-27%	-7%	.	2%	-4%
Cn1c(=O)c2c(ncn2CC(=O)N/N=C/C(Br)=C/c2ccccc2)n(C)c1=O	-4%	?	-16%	?	-12%	-13%
c1ccc(-c2nc(N3CCOCC3)c3ccccc3n2)nc1	?	-20%	?	?	?	?
SMILES	Vaccinia mCherry	FMDV inh	Marburg entry inh	HCMV inh	Lassa entry inh	Vaccinia Venus
O=C(c1nnsc1S(=O)(=O)c1ccc(Cl)cc1)N1CCOCC1	?	16µM*	?	52	?	?
Cc1cccc(CN2CCN(C3CN(Cc4cn(Cc5cccc(C(F)(F)F)c5)nn4)S(=O)(=O)C3)CC2)c1 (centres undefined)	14%	?	.	-38	.	-9%
CC1CC(Nc2ccccc2)c2ccccc2N1C(=O)c1ccccc1F (centres undefined)	.	?	.	-67*	.	.
CC(C)n1c(-c2ccc(C(C)(C)C)cc2)n[nH]c1=S	.	?	6%	-72*	-18%	.
CCc1c(C2CC2)ncn1Cc1cccc(-c2ccccc2)c1	-7%	?	.	-99*	.	-22%
Cc1cccc(C)c1-n1nnnc1C(c1cccc2ccccc12)N1CCC(n2c(=O)[nH]c3ccccc32)CC1 (centres undefined)	-8%	-17%	.	5	.	-24%
Cc1cc(NCCCN2CCOCC2)n2ncc(-c3ccc(Cl)cc3)c2n1	.	28%	-20%	55	?	.
OC(COCC(F)(F)C(F)(F)C(F)(F)C(F)F)Cn1c2ccc(Cl)cc2c2cc(Cl)ccc21 (centres undefined)	?	?	?	.	?	11µM*
CN1CCN(c2ccc(-c3cccc(NC(=O)COc4ccc(Cl)cc4Cl)c3)nn2)CC1	-21%	?	?	-26	4.5µM*	-5%
CCO[C@@H]1OC(C(=O)N2CCN(Cc3ccc4c(c3)OCO4)CC2)=C[C@H](c2coc3ccccc3c2=O)[C@H]1CCCO	i	-29%	.	-89*	.	-13%
Nc1ccccc1NC(=O)c1ccccc1	?	15%	-3%	45	-6%	-22%
O=C(CCn1cnc2onc(-c3ccc(F)cc3)c2c1=O)Nc1ccc(F)c(Cl)c1	-27%	-30%	.	-67*	22%[46.1 µM]	-25%
S=C(NCCN1CCOCC1)Nc1cccc(Cl)c1	-15%	8%	?	27	6%	-6%
Cc1cc(NC(=O)c2ccccc2)n(-c2nc3ccccc3[nH]2)n1	.	-20%	.	17	.	.
Cc1ccc(NC(=O)c2cccc(S(=O)(=O)N3CCN(c4ccccc4)CC3)c2)nc1	-28%	-25%	?	-85*	-1%	-11%
Cc1nn(CCCC(=O)NCCc2ccccc2)c(=O)c2nccn12	15%	3%	.	-98*	.	11%
O=C(c1ccccc1Cc1ccccc1)N1CCN(S(=O)(=O)c2ccccc2Br)CC1	?	?	13µM*	-72*	-16%[46.1 µM]	-25%
CC(=O)Nc1ccc(NC(=O)CN2C(=O)CC(c3ccco3)Sc3ccccc32)cc1 (centres undefined)	6%	-7%	5%[46.1 µM]	-105*	.	7%
Cc1ccc(NC(=O)COC(=O)c2cccc3c2C(=O)c2ccccc2C3=O)c(C)c1	-14%	-4%	?	-67*	-25%	-7%
CCCCCCn1c(=O)n2n(c1=O)C[C@]1(OC(=O)NC3CCCC3)CN(S(=O)(=O)c3ccc(C)cc3)C[C@]1(O)C2	-1%	0%	.	-13	.	?
FC(F)(F)c1nnc2c(Sc3ccc(Cl)cc3)nc3ccccc3n12	.	?	2%	-103*	4%	.
